Jurkat NFkB inh = lowers PMA/ionomycin-induced NF-kB signal in Jurkat cells. PMA/ionomycin-induced NF-kB luciferase reporter, luminescence. inhibition, % at 4 µM. 330,000 tested, 0.53% active; in the data active = inhibition above about 50%
Beta cell apopt = blocks beta cell apoptosis; 300,000 tested, 0.8% active; protection from apoptosis, % (no concentration beside the values); INS-1E cytokine-induced death, ATP luminescence, 48 h; percent of positive-control rescue, neutral wells zero;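 active = Every replicate reaches about 75%, or at least half do and their mean reaches it too, limit read from the data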;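 note: higher means more ATP so stronger rescue from cytokine killing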
Gli-Sufu block = blocks Gli-Sufu signaling in a luciferase reporter; Sufu-KO-LIGHT fibroblasts, Gli luciferase reporter luminescence; inhibition, % at 5 µM; 340,000 tested, 0.74% active; AID 588413;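 active = inhibition above about 55%, limit read from the data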
697 NFkB inh = inhibitors of the PMA/ionomycin-induced NF-kB reporter in 697 B cells; inhibition, % at 4 µM; 697 B-cell NF-kB luciferase reporter, 16 h; 330,000 tested, 0.33% active; in the data active = inhibition above about 35%
Gli-Sufu confirm = Gli-SUFU antagonism confirmation, single concentration | inhibition, % at 5 µM | Sufu-KO-LIGHT cells, Gli luciferase reporter, luminescence | 2,500 tested, 40% active | shares compounds with Gli-Sufu block;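 active = mean inhibition at 5 µM reaching about 45%, limit read from the data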
SufuKO cytotox = counter-screen for Gli-SUFU antagonists: cytotoxicity. shares compounds with Gli-Sufu block. cytotoxicity, % at 5 µM. 2,500 tested, 32% active. Sufu-KO-LIGHT cells cytotoxicity, ATP luminescence;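 active = mean cytotoxicity at 5 µM above about 25%, limit read from the data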;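 note: cells exposed to compound overnight for roughly 16 to 18 hours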
Wnt3a cs = inhibits Wnt3a reporter, counter-screen for Gli-SUFU antagonists; shares compounds with Gli-Sufu block; Wnt-LIGHT cells, Wnt3a-driven luciferase reporter, luminescence; inhibition, % at 6.25 µM; 2,500 tested, 20% active;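 active = mean inhibition above about 25%, limit read from the data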
A number is an active result; i = inactive; nt = no result given. Shown are actives, neighbours in structure and some others; about 1.8% of the full set was active somewhere.

SMILES	Jurkat NFkB inh	Beta cell apopt	Gli-Sufu block	697 NFkB inh	Gli-Sufu confirm	SufuKO cytotox	Wnt3a cs
COc1ccc(CCN(C)C(=O)Cc2ccc(-c3ccccc3)cc2)cc1OC	i	i	59.6	i	i	i	i
O=C(N[C@@H]1C/C=C\C[C@H](CC(=O)N(CCO)Cc2ccccc2)C(=O)N[C@@H](Cc2c[nH]c3ccccc23)COC1=O)OCC1c2ccccc2-c2ccccc21	i	i	i	i	57	i	i
CC1CN(C(=O)CSc2cn(CC(=O)N3CCOCC3)c3ccccc23)CC(C)O1 (stereo not drawn)	i	i	i	i	nt	nt	nt
COc1ccccc1NC(=O)CN(c1ccc(C)cc1)S(=O)(=O)c1c(C)n[nH]c1C	i	i	55.7	i	i	i	i
CCN(CC)c1ccc(NC(=O)c2cc3c(OC)cccc3[nH]2)cc1	i	i	i	i	nt	nt	nt
CCOC(=O)C1CCN(C(=O)Cn2cc(C(=O)c3ccco3)c3ccccc32)CC1	i	i	i	i	nt	nt	nt
Cc1ccc(-c2cc[n+](Cc3ccccc3)cc2)cc1	i	i	62	i	78	41	26
CC(O)CNc1ncnc2nc[nH]c12 (stereo not drawn)	i	i	i	i	nt	nt	nt
Cc1ccccc1OCc1nc2ccccc2c(=O)n1/N=C/c1ccco1	i	i	93.4	i	i	25.8	i
Cc1[nH]c(=O)[nH]c(=O)c1/C=N/NC(=O)[C@@H](N)CC(C)C	i	i	i	i	nt	nt	nt
COc1ccccc1NC(=O)C(C)N1CCN(C/C=C/c2ccccc2)CC1 (stereo not drawn)	i	i	i	i	nt	nt	nt
Cc1ccccc1CS(=O)(=O)c1cnc2ccccc2n1	i	i	i	i	nt	nt	nt
CC(C)CC[n+]1ccn(-c2nc3ccccc3nc2[N-]S(=O)(=O)c2ccccc2)c1	i	i	i	i	nt	nt	nt
CCOc1ccc(S(=O)(=O)N(C)c2ccc(OCC(=O)NCc3ccco3)cc2)cc1	i	i	95	i	i	i	i
COc1ccc(N2CCN(C(=O)COC(=O)c3c(-c4ccccc4)noc3C)CC2)cc1	i	i	65	i	i	i	i
CC1CCCN(CCOc2cccc(Oc3ccccc3)c2)C1 (stereo not drawn)	i	nt	i	i	i	i	i
COC(=O)c1c(C)oc2ccc(N(C(=O)c3ccncc3)S(=O)(=O)c3ccc(C)cc3C)cc12	i	100	61	i	49	27	36
O=C1C=CC(=O)N1c1ccc(OC(F)F)cc1	nt	i	i	nt	nt	nt	nt
O=C(N/N=C/c1ccccn1)c1[nH]c2ccc([N+](=O)[O-])cc2c1-c1ccccc1	i	i	56.3	i	i	i	i
COC(=O)c1ccc(Oc2cc(C)nc(-n3nc(C)cc3C)n2)cc1	nt	i	i	nt	64	60	i
O=C(c1cnc(N2CCN(c3ccccn3)CC2)c2ccccc12)N1CCN(c2cccc(Cl)c2)CC1	i	75.2	65.3	i	53.9	36.1	i
O=C(COC(=O)c1ccc2[nH]c3c(c2c1)CCCC3)Nc1ccccc1Cl	i	i	i	i	47	i	i
COc1cccc(/C=N/NC(=O)C(=O)N/N=C/c2cccc(OC)c2OC)c1OC	i	i	i	i	nt	nt	nt
O=C(c1cc2sccc2n1Cc1ccc(F)cc1)N1CCN(c2nc3ccccc3s2)CC1	i	100.3	63.8	i	69.7	26.6	i
Cc1ccc(C(=O)Nc2ccc3c(c2)OCO3)cc1Cl	i	nt	nt	i	nt	nt	nt
SMILES	Jurkat NFkB inh	Beta cell apopt	Gli-Sufu block	697 NFkB inh	Gli-Sufu confirm	SufuKO cytotox	Wnt3a cs
COC(=O)c1cc(NC(=O)Nc2ccccc2)ccc1Cl	i	i	i	i	nt	nt	nt
CCCc1ccc(-c2ccc(/C=C/C(=O)O)cc2)nc1	nt	i	71.2	nt	69.4	56.4	90.9
O=C(NC12CC3CC(CC(C3)C1)C2)c1ccc(-c2cccc(Cl)c2)o1	i	i	i	i	nt	nt	nt
CC#CC[N+](C)(C)CCCCCCCCCC	i	nt	68	i	79	43	35
Cc1ccc(OCCC(=O)N(Cc2ccccc2)c2c(N)n(Cc3ccccc3)c(=O)[nH]c2=O)cc1	i	i	i	i	nt	nt	nt
Cc1cccc(N2CCN(C(=O)CCNS(=O)(=O)c3ccc4c(c3)CCC(=O)N4)CC2)c1C	i	i	i	i	nt	nt	nt
Cc1sc2ncnc(NCc3cccs3)c2c1C	i	101	57	i	50	26	i
COc1ccc(Nc2cc(C)nc3ncnn23)c(OC)c1	i	i	i	i	nt	nt	nt
CCc1nc2ccccc2c(=O)n1NC(=O)c1c(O)c2ccccc2n(CC)c1=O	i	i	i	i	nt	nt	nt
